Sampled rows, rich in hits. Any-hit rate of the full collection: about 21%.
Shiga toxin inh – inhibitors of Shiga toxin in Vero cells | Vero cells, Shiga toxin protein synthesis inhibition reporter | inhibition, % at 38.7 µM | 9.2% of 290,000 active; in the data active = inhibition mostly above about 28%, no sharp cut-off; inactive = mostly below about 43%
Cycloheximide cs – affects cycloheximide protein synthesis inhibition readout, counter-screen; cell reporter, cycloheximide protein synthesis inhibition counterscreen; max response, %; 12% of 300,000 active; AID 2314; in the data active = max response mostly above about 13%, no sharp cut-off; inactive = mostly below about 14%; note: read at 38.3 µM for the half of the compounds with a filed dose
Pf growth 48h – inhibits P. falciparum growth in the first generation, 48 h; P. falciparum luciferase growth in erythrocytes, 48 h; Potency, µM (top dose mostly 28.7 µM), usual class: inhibitors; 5.9% of 310,000 active; AID 504832
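In quantitative HTS format, infected erythrocytes bearing luciferase-reporter parasites were treated for a single generation at 37 C. Luminescence after adding detection reagent served as the growth measure.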
Giardia FBPA inh – Giardia lamblia aldolase inhibition | Potency, µM (doses to about 59.6 µM), hits mostly inhibitors | A8B2U2 | 0.71% of 290,000 active | AID 2451 | purified Giardia FBPA; note: nearly all actives have a fitted effect of over 55% in size
Target sequence (A8B2U2 whole entry, looked up): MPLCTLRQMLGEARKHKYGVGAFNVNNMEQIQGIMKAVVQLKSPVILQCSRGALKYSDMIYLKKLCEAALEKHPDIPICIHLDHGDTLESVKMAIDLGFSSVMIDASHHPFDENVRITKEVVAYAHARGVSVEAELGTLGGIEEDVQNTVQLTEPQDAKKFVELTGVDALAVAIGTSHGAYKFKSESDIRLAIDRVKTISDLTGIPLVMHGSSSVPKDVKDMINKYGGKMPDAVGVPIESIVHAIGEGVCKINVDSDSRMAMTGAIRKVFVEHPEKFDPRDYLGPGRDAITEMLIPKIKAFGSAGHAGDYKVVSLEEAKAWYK
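Giardia FBPA (40 nM reagent) was preincubated 10 min at RT with compound (up to 57.5 uM final), then substrate plus GAPDH/TPI/NAD/arsenate coupling system with diaphorase/resazurin was added; resorufin fluorescence (525/598 nm) was read after 20 min.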
NS1 function inh – blocks influenza NS1 protein function; Potency, µM (doses to about 46.1 µM); 0.4% of 270,000 active; calls by dose curve; note: actives are rising curves; nearly all actives have a fitted effect of over 50% in size
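Recovery from NS1-induced slow growth read by OD600 in budding yeast switched to galactose assay medium (pH 6.0, -URA) at 1:100 dilution. Compound 23 nl per well; the matching strain lacking NS1 serves as control.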
Pf growth 96h – inhibits malaria parasite growth, 96 h; P. falciparum luciferase reporter growth, 96 h; Potency, µM (highest dose often 28.7 µM), most hits filed as inhibitors; 6.9% of 320,000 active; AID 504834
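96 h incubation, 37 C, 5% CO2, of luciferase-reporter P. falciparum-infected RBCs (2% hematocrit, 0.05% parasitemia final) with test compounds; endpoint luminescence.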
Large screens that a line does not name were inactive. Unless noted, calls come from the whole dose curve; as a rule, active = well fitted curve in the direction sought with a large enough effect; inconclusive = small, poorly fitted or top-dose-only effect, or another doubt; inactive = no such curve, though single readings can be large; an effect the other way counts as inactive or inconclusive.

COc1ccc(C(OCC(O)CNC(C)c2ccccc2)c2ccc(OC)cc2)cc1 (stereo not given)	Pf growth 48h 10.4µM, Pf growth 96h inconclusive
COc1ccc(C(CNC(=O)c2oc3ccccc3c2C)N2CCCC2)cc1 (stereo not given)	Pf growth 48h 9.3µM, Pf growth 96h 9.3µM (no result: Shiga toxin inh, Cycloheximide cs, Giardia FBPA inh, NS1 function inh)
O=C(Nc1ccncc1)c1cccc(S(=O)(=O)N2CCN(c3ccc(F)cc3)CC2)c1	Pf growth 48h inconclusive, Pf growth 96h 11.7µM (no result: Shiga toxin inh, Cycloheximide cs, Giardia FBPA inh, NS1 function inh)
COc1ccc(NCC(=O)N/N=C/C2CCCCC2)cc1	none
CCOC(=O)c1c(C)oc2c1c(CN1CCN(CCO)CC1)c(O)c1ccccc12	Shiga toxin inh 117.8, Cycloheximide cs 35.6, Giardia FBPA inh inconclusive (no result: NS1 function inh)
Cc1cc(C)c(NC(=O)c2sc3nc(C)[nH]c(=O)c3c2C)c(C)c1	none
COc1cc(Cl)c(C)cc1NC(=O)c1cccc(OC)c1OC	Cycloheximide cs 29.6, Pf growth 48h inconclusive, Pf growth 96h inconclusive
COc1ccc(NC(=O)C2CCN(S(=O)(=O)c3cccc4nonc34)CC2)c(OC)c1	none
NS(=O)(=O)c1ccc(CCNC(=O)C2CCN(S(=O)(=O)c3cccc4cccnc34)CC2)cc1	none
Cc1cc(OCC(=O)N(C(C)C)C(C)C)ccc1Cl	Pf growth 48h inconclusive (no result: NS1 function inh)
C#CCOCCOCCOCCNc1nc(N2CCN(C(=O)[C@H](CCC(=O)O)n3cc(C(N)[C@H](C)CC)nn3)CC2)nc(N2CCN(C(=O)[C@H](Cc3cc4ccccc4[nH]3)n3cc(C(N)[C@H](C)CC)nn3)CC2)n1 (stereo not given in full)	none
COCCN1CCN(C(=O)C2CCC(=O)N(CCc3ccccc3)C2)CC1 (stereo not given)	Pf growth 96h 9.28µM
CCN(CC(=O)Nc1ccc(OC)cc1)C(=O)c1ccc(N2CCCC2=O)cc1	none (no result: Shiga toxin inh, Cycloheximide cs, Giardia FBPA inh, NS1 function inh)
CCCCCCn1c(N(CC)CC)nc2c1c(=O)[nH]c(=O)n2C	Pf growth 96h 1.85µM
C=C(C)COc1ccc(-c2ncnc(C(F)(F)F)c2-c2ccccc2)c(O)c1	Pf growth 48h 1.7µM, Pf growth 96h 1.7µM
CN(Cc1ccccc1)c1nc2c(c(=O)[nH]c(=O)n2C)n1C	none
COCC(=O)Nc1ccc2c(c1)OCC(=O)N2Cc1ccc(C)cc1	Cycloheximide cs 12.0, Pf growth 48h inconclusive, Pf growth 96h inconclusive
O=S1(=O)NC2c3ccccc3CC2O1 (stereo not given)	none
Cc1nn(C(C)(C)C)c(OC(=O)c2ccc3c(c2)OCO3)c1S(=O)(=O)c1ccccc1	Cycloheximide cs 37.3 (no result: Pf growth 96h)
O=C(c1ccc2c(c1)OCO2)C1CCCN(C2CCN(CCc3ccccc3)CC2)C1 (stereo not given)	Pf growth 48h 2.6µM
CC1C(c2ccccc2)N(C)C(c2ccccc2)CC1(O)c1ccccc1 (stereo not given)	none (no result: Pf growth 96h)
O=C(c1cccc(Cl)c1)N1CCCC(C(=O)N2CCCCCC2)C1 (stereo not given)	Pf growth 48h inconclusive
O=C(CSc1nnc(-c2ccccc2)c(-c2ccccc2)n1)NCc1ccco1	Pf growth 48h 10.4µM
Cc1ccc(-c2nc(C=Nc3ccc(O)cc3)c(O)o2)cc1	Shiga toxin inh 124.9, Cycloheximide cs 43.9, Pf growth 48h inconclusive (no result: NS1 function inh)
O=C(NCCc1ccccc1F)C1CCC(=O)N(CCCN2CCCC2=O)C1 (stereo not given)	Pf growth 96h inconclusive
CCOc1cccc(CN2CCCC(CCC(=O)NCc3ccccc3F)C2)c1O (stereo not given)	Pf growth 48h inconclusive, Pf growth 96h 1.5µM
COc1ccc(C(=O)/C=C/Nc2ccc(S(=O)(=O)Nc3cc(OC)nc(OC)n3)cc2)c(OC)c1	Pf growth 48h 1.7µM
Cc1cnc(CN2CCc3c([nH]c4ccccc34)C2CC(C)C)[nH]1 (stereo not given)	Pf growth 48h 13µM
COc1ccc(CCN(C)CCCN2CC(c3ccccc3)CC2=O)cc1OC (stereo not given)	Giardia FBPA inh inconclusive, Pf growth 96h inconclusive (no result: NS1 function inh)
CC(=O)c1ccc(NC(=S)NCc2ccco2)cc1	Shiga toxin inh 58.1, Cycloheximide cs 35.9
CCOC(=O)COn1c(-c2cccc(Cl)c2)nc2ccc([N+](=O)[O-])cc21	Shiga toxin inh 63.5, Cycloheximide cs 76.1
CS(=O)(=O)N1CCc2cc(NC(=O)c3ccc(Cl)cc3Cl)ccc21	Cycloheximide cs 20.6 (no result: NS1 function inh)
COc1ccc(NC(=O)CSc2nc3[nH]c(=O)cc(O)c3s2)c(OC)c1	Pf growth 48h 10µM (no result: Shiga toxin inh, Cycloheximide cs, Giardia FBPA inh, NS1 function inh)
